AMA1 RON2 block – AMA1-RON2 (P. falciparum) interaction inhibition | AlphaScreen AMA1-biotinylated RON2 peptide binding | Potency, µM (titrated, usually from 58.2 µM), inactives show top-dose activity change, negative = inhibition, actives largely listed as inhibitors | hit rate 0.2% among 360,000; active = well fitted inhibition curve with a large enough effect; inconclusive = small, poorly fitted or top-dose-only effect; inactive = no such curve, though single readings can be large or run the other way;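 note: potency is the fitted concentration of half-maximal effect; 0% = vehicle wells and -100% = peptide control; nearly all actives have a fitted effect of over 45% in size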
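AMA1 (3D7) with his tag at 25 nM final met compounds first, then biotinylated RON2 peptide at 25 nM; detection used donor plus acceptor beads, 10 µg/mL apiece, read by AlphaScreen after 30 min at room temperature.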
LASV entry inh – Lassa virus entry inhibition. Lassa virus pseudotype entry inhibition, cell reporter. Potency, µM (highest dose often 37.9 µM), without a hit: at the top dose activity change, negative = inhibition, actives largely listed as inhibitors. hit rate 1.2% among 300,000. AID 540256; calls by dose curve; tested in HEK293 cells; note: potency is the fitted concentration of half-maximal effect; % is set by controls: 0 for no effect and ±100 for the full control effect; nearly all actives have a fitted effect of over 50% in size
Shiga inhibitor – inhibitors of Shiga toxin in Vero cells; Vero cells, Shiga toxin protein synthesis inhibition reporter; inhibition, % at 38.7 µM; hit rate 9.2% among 290,000; in the data active = inhibition mostly above about 28%, no sharp cut-off; inactive = mostly below about 43%; note: 0% is about no effect
CHX counter – counter-screen hit for Shiga toxin inhibitors, cycloheximide. cell reporter, cycloheximide protein synthesis inhibition counterscreen. max response, %. hit rate 12% among 300,000; in the data active = max response mostly above about 13%, no sharp cut-off; inactive = mostly below about 14%; note: read at 38.3 µM for the half of the compounds with a filed dose; 0% is about no effect
Marburg entry inh – inhibitors of Marburg virus binding or cell entry | Marburg virus pseudotyped entry inhibition, cell reporter | Potency, µM (doses to about 37.8 µM), for the others: top-dose activity change, negative = inhibition, usual class: inhibitors | hit rate 1.8% among 300,000 | AID 540276; calls by dose curve; tested in HEK293 cells; note: potency is the fitted concentration of half-maximal effect; % is set by controls: 0 for no effect and ±100 for the full control effect
Numbers without * were called inactive; i = inactive; ? = inconclusive; . = no result shown; [ ] = another dose, or the depositor's remark. This excerpt belongs to a sample that is enriched for hits.

SMILES | AMA1 RON2 block | LASV entry inh | Shiga inhibitor | CHX counter | Marburg entry inh
O=C(NNc1ccccc1[N+](=O)[O-])Nc1cccc(Cl)c1 | -9% | . | 81* | 47* | .
Oc1[nH]c2ccccc2c1/C=N/N1CCCCC1 | 7% | -6% | -4 | 9 | ?
COc1ccccc1N(CC(=O)NC1CCCC1)C(=O)c1cnn(C(C)C)c1 | -17% | 15% | 56* | 28* | -18%
CCc1ccc(-c2nc(CSCC(=O)NCc3ccc(C)cc3)c(C)o2)cc1 | . | 11%[46.1 µM] | . | . | 10%[46.1 µM]
O=C(NC12CC3CC(CC(C3)C1)C2)c1ccc(-c2ccccc2Cl)o1 | -15% | ? | 161* | 44* | ?
COc1cc2c(cc1OC)C1O[C@](CCCCN3C(=O)c4ccccc4C3=O)(C2)Oc2cc(C)n(Cc3ccccc3)c(=O)c21 | . | . | i | -3 | -3%[14.2 µM]
CCSc1nnc(NC(=O)C2CCCCC2)s1 | -8% | ? | 62* | 25* | ?
CN1/C(=C\C(=O)c2cccc([N+](=O)[O-])c2)Sc2ccccc21 | 2% | 21% | 97* | 38* | 30%[46.1 µM]
CCN(CC)S(=O)(=O)c1cccc(C(=O)N/N=C/c2c(C)nn(-c3ccccc3)c2Cl)c1 | 6% | 5% | -15 | -1 | -3%
O=C(NCc1ccco1)c1csc2c1CCCCC2 | 3% | 8% | 19 | 22* | 16%
CCCC(=O)C1=C(c2cccc(OC)c2)N(C(=O)CCC)n2c(C)nnc2S1 | . | -10%[46.1 µM] | . | . | .
NC(=O)C1Cc2ccccc2CN1C(=O)c1nn(Cc2ccccc2)c(=O)c2ccccc12 (stereo not given) | -8% | . | . | . | .
CC(=O)OC[C@H]1O[C@@H](ON=C(C)CCC(=O)OC[C@H]2O[C@H](C#Cc3ccccc3)C=C[C@H]2Oc2ccc(C)cc2)[C@H](OC(C)=O)[C@@H](OC(C)=O)[C@H]1OC(C)=O | . | . | . | . | 9%[14.2 µM]
Nc1ccccc1C(=O)OCC(=O)Nc1ccc(Br)cc1F | 1% | -10% | 93 | 21* | 2%
Cc1ccccc1-c1nc2c(c(SCc3cccc(Cl)c3)n1)Cc1c(CO)cnc(C)c1O2 | . | 29%[46.1 µM] | . | . | .
CCCc1ccc(OCc2ccc(C(=O)N/N=C/c3cccnc3)o2)cc1 | -7% | . | 110* | 68* | .
COc1cccc(C(=O)Nc2ccc3c(c2)C(=O)NC3=O)c1 | -5% | . | 26 | 2 | .
COc1ccc(-c2nc3ccccc3n2Cc2ccc(C)cc2)cc1 | -1% | 1% | 44* | 42* | 9%[46.1 µM]
CCC(C)(CCNC(=O)Cc1ccccc1)c1ccccc1OC (stereo not given) | 20% | . | -4 | -3 | .
CC(=O)Nc1ccc(N/C=C/C(=O)c2ccc(Br)cc2)cc1 | 1% | . | 4 | -2 | .
Cc1[nH]n(C(N)=S)c(=O)c1N=Nc1ccc([N+](=O)[O-])cc1Cl | 62% | -18%[46.1 µM] | 15 | 14* | ?
CC(C)OC(=O)c1c(-c2ccc(C(C)C)cc2)csc1NC(=O)C1CCCO1 (stereo not given) | -13% | 5.6µM* | -17 | -4 | ?
CC(=O)NCCC(=O)Nc1nc2ccc(Oc3ccccc3)cc2s1 | -1% | ? | 101* | 62* | ?
COc1ccc2cc(CCNC(=O)c3cccs3)c(=O)[nH]c2c1 | -3% | ? | 54* | 48* | -23%
CN(C)/C=C/C(=O)c1ccccc1 | -3% | . | 63* | 41* | .
SMILES | AMA1 RON2 block | LASV entry inh | Shiga inhibitor | CHX counter | Marburg entry inh
Cc1ccccc1-n1ncc(C(C)NC(=O)c2ccccc2)c1C (stereo not given) | -4% | . | 44 | 35* | .
N/C(=N\OC(=O)c1ccc(Cl)c(Cl)c1)c1ccccn1 | 48% | ? | 107* | 19* | ?
CC(c1cccs1)N(C)Cc1nc(CCc2ccccc2)no1 (stereo not given) | 20% | -21% | 37* | 17 | 9%
N#C/C(=N\Nc1ccc(Cl)cc1)C(=O)c1ccccc1 | -7% | ? | 76 | 13 | 11µM*
CCc1ccc(S(=O)(=O)c2cn(Cc3ccccc3)c3cc(F)c(F)cc3c2=O)cc1 | . | 22%[46.1 µM] | . | . | -9%[46.1 µM]
CCOC(=O)CN(C(=O)COC(=O)C1=NNC(=O)CC1)c1ccc(F)cc1 | 10% | -1%[46.1 µM] | . | . | 5%[46.1 µM]
CN(C)c1ccc(NC(=S)NC(=O)/C=C/c2ccco2)cc1 | 5% | 7%[46.1 µM] | 16 | 1 | -3%[46.1 µM]
COc1ccc(C2=Nn3c(nnc3-c3cc(OC)cc(OC)c3)SC2)cc1 | . | . | 7 | 9 | .
COc1ccc(NC(=O)c2cccc3ccccc23)cc1OC | 0% | . | . | . | .
O=c1[nH]c(-c2cccnc2)nc2ccccc12 | 8% | 18% | -11 | -1 | 0%
COc1cccc(NC(=O)Nc2cc(NC(=O)Nc3cccc(OC)c3)c(C)nc2C)c1 | -8% | 23% | -5 | 6 | 14%
CN(C(=S)Nc1ccccc1)c1ccccc1 | 18%[2.32 µM] | 1% | -8 | -3 | ?
O=C(Nc1ccon1)c1csc2ccccc12 | 0% | 19% | 31 | 9.7* | 1%
O=C(O)c1cccc(NC2=Nc3cccc4cccc2c34)c1 | -4% | . | 38* | 6.7* | .
Cc1cc2c(cc1S(=O)(=O)N(CCN(C)C)Cc1ccccc1)OCC(=O)N2 | . | 0%[46.1 µM] | . | . | .
O=C(NCCN1C(=O)S/C(=C\c2ccccc2)C1=O)c1cc(S(=O)(=O)N2CCOCC2)c(Cl)cc1Cl | -15% | ? | -6 | -1 | ?
Cc1ccc(NC(CC(=O)c2ccccc2)C(=O)O)cc1Cl (stereo not given) | 1% | . | 71* | 41* | .
COC(=O)c1ccccc1NC(=O)CSc1ncn[nH]1 | -1% | 9%[46.1 µM] | 11 | -2 | 5%[46.1 µM]
Cc1cc(C)cc(-n2ccn(Cc3ccc(F)cc3)c(=O)c2=O)c1 | . | 0%[46.1 µM] | . | . | .
OCCN1CN=C(Nc2nc3ccccc3o2)NC1 | 66% | 4% | -4 | -1 | -3%[46.1 µM]
COc1ccc(C(=O)NN/C(C)=C/C(=O)C(F)(F)C(F)(F)C(F)(F)F)cc1 | 25% | -7% | 44* | 22* | ?
N#Cc1ccc(-c2csc(NNC(=O)c3ccccc3)n2)cc1 | 82% | ? | -4 | 1 | 10µM*
COc1ccc(C(CNC(=O)c2cccc(Br)c2)N2CCCC2)cc1 (stereo not given) | 2% | ? | -7 | -4 | 12µM*
CC1(C)NC(C)(C)/C(=C\c2cccs2)C(=O)C1=O | -3% | 26% | -3 | 2 | 13µM*
COc1cc(-c2nc(-c3cccc(C)c3)no2)cc(OC)c1OC | 13% | -2% | 33* | 16* | 7%
SMILES | AMA1 RON2 block | LASV entry inh | Shiga inhibitor | CHX counter | Marburg entry inh
COc1ccc(C(=O)CCC(=O)Nc2cccc(C(C)=O)c2)cc1 | . | 27%[46.1 µM] | . | . | .
CC(=NNC(=O)CSCC(=O)NN=C(C)c1ccccc1)c1ccccc1 | 94% | 0%[46.1 µM] | . | . | 11%[46.1 µM]
CCc1noc(C)c1C(=O)N1CCN(S(=O)(=O)c2ccccc2C(F)(F)F)CC1 | 55% | . | . | . | .
CN(C)/C=N/C(=S)Nc1ccccc1 | 15% | 26% | 88 | 19* | 1%[46.1 µM]
O=C(CNc1ccc2c(c1)OCO2)N/N=C\c1ccccc1Cl | 33% | 11% | 13 | 12 | 18%
CCOC(=O)[C@@H]1[C@H]2COc3ccccc3[C@H]2N2C(=O)N(c3ccccc3)C(=O)[C@]12C | -4% | . | 7 | -4 | .
O=C(CSc1nc2ccsc2c(=O)n1NC(=O)c1ccccc1)Nc1nccs1 | 14% | 37%[14.3 µM] | 36* | 41* | 5%
C/C(CC(=O)NCCN1CCOCC1)=N\NC(=O)c1ccncc1 | 105% | -7% | 15 | 1 | ?
CCOC(=O)C(=O)N(C)c1c(CC)nc2c(OCCC3CCCCC3)cccn12 | 34% | . | . | . | .
